For test [1], the target named is Lysine-specific demethylase 5B (Homo sapiens) (UniProt Q9UGL1). As to the kind of experiment: Optimization screen for KDM5B Histone Demethylases FDH coupled qHTS against the LOPAC library (AID 1347166). Conditions: KDM5B demethylation, FDH-coupled NADH fluorescence (FDH is formaldehyde dehydrogenase); series mostly up to 57.5 µM. In short, it runs like this:
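KDM5BDeltaAP (200nM final) in 50mM HEPES pH 7.5, 0.01% Tween-20 was preincubated with compound for 10 min at room temperature. A substrate mix of 12.5uM H3K4Me3, 25uM a-ketoglutarate, ascorbate, Fe2+, NAD+ and formaldehyde dehydrogenase was then added. NADH fluorescence (340/450 nm) was read initially and after 30 min.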
A general note: Quantitative high-throughput screening tests each substance at several concentrations.

The nature of test [2]: qHTS for inhibitors of adenylyl cyclases using a fission yeast platform: a pilot screen against the NCATS LOPAC library (AID 1347410). As to conditions: S. pombe CHP2027, fbp1-GFP fluorescence, 18 h, yeast expressing mammalian AC9 and human GNAS; series mostly up to 57.5 µM. In short, it runs like this:
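GFP from fbp1-GFP reporter, read by Acumen laser cytometry, indicates AC inhibition in fission yeast expressing AC9, GNAS and PDE4D2. Cells grown 18 h in the dark at 30C with compounds, final up to 57 uM.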

Test [3] can be described thus: qHTS to identify inhibitors of the type 1 interferon - major histocompatibility complex class I in skeletal muscle: primary screen against the NCATS Mechanism Interrogation Plate v5.0 (MIPE) Libary (AID 1347411). Note: nearly all actives have a fitted effect of over 65% in size. Note: potency is the fitted concentration of half-maximal effect. Conditions: iHSKM cells + IFN-b, HiBiT-tagged MHC-I luminescence, 24 h; series mostly up to 45.8 µM. In short, it runs like this: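 HLA-B HiBit myoblasts, dexamethasone-free medium + 4 ng/ml IFN-b, 24 h compound, 11-pt 1:3 from 46 uM final. Readout: Nano-Glo HiBiT lytic luminescence after 10 min lysis, RT.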

These results are taken from PubChem BioAssay (NCATS).

Records with an inconclusive call do not appear. A call without a number means that no potency is given here. The source made the active and inactive calls. Calls come from the whole dose curve; as a rule, active = well fitted curve in the direction sought with a large enough effect; inconclusive = small, poorly fitted or top-dose-only effect, or another doubt; inactive = no such curve, though single readings can be large; an effect the other way counts as inactive or inconclusive.

Lysine-specific demethylase 5B (Homo sapiens), sequence (Q9UGL1 whole entry, looked up): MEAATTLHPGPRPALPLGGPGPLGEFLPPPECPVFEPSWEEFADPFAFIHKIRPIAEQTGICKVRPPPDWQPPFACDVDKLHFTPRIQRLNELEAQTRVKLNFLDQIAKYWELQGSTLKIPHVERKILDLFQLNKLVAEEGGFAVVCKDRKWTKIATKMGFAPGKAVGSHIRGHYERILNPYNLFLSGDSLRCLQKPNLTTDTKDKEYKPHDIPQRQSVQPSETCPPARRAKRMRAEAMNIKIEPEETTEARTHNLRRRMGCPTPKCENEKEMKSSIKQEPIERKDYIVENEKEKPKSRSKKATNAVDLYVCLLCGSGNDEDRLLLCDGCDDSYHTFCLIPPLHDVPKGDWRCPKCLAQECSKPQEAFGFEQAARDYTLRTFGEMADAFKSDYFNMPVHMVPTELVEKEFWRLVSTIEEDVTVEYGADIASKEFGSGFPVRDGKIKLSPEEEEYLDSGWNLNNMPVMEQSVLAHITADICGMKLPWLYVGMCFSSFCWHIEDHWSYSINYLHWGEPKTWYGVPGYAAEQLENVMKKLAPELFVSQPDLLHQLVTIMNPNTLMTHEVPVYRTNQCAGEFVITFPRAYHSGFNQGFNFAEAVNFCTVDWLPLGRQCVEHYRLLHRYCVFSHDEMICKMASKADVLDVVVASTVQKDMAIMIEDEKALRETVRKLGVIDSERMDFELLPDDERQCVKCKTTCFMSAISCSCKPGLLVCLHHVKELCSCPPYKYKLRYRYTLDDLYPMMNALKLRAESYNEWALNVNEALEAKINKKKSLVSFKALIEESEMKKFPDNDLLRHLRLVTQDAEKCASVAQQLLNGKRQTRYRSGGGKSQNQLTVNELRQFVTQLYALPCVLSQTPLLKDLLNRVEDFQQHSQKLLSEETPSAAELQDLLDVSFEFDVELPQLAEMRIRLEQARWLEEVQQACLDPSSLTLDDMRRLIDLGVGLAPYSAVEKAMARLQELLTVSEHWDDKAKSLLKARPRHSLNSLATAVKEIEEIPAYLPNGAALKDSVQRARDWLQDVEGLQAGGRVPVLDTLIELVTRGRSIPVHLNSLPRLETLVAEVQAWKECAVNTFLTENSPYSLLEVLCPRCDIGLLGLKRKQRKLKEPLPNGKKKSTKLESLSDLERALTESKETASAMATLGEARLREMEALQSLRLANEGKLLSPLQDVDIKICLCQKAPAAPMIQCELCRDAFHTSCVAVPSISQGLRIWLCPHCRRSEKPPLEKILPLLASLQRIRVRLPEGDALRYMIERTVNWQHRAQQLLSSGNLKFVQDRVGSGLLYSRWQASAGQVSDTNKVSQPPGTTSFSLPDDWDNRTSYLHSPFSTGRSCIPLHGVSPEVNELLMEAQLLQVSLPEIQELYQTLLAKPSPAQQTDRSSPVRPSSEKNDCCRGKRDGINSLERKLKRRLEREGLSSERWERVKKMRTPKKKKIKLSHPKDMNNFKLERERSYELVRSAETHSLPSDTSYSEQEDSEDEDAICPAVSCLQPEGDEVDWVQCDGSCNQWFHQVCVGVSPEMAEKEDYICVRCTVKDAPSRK

With `C[C@H]1O[C@@H](n2cc(F)c(=O)[nH]c2=O)[C@H](O)[C@H]1O`, the compound was called inactive in test [1].

For `C=CCc1cccc(C=NNC(=O)CN2CCN(Cc3ccccc3)CC2)c1O`, the result in test [2] was inactive. In the case of `CCn1c(-c2nonc2N)nc2cncc(CNC3CCNCC3)c21`, the Potency result in test [3] was “inactive”. For `Cc1c(C(=O)Nc2ccc(N3C[C@@H](C)O[C@@H](C)C3)nc2)cccc1-c1ccc(OC(F)(F)F)cc1`, the Potency entry in test [3] is “inactive”.

As for `Cc1ccccc1C(C(=O)NC1CCCCC1)N(C(=O)CNc1ccc(C#N)cc1)c1cccc(F)c1` (stereo not drawn), the Potency result in test [3] is “inactive”.

For the compound `N#Cc1ccc(Oc2ccc3c(c2)COB3O)cc1`, the Potency result in test [3] is “inactive”. `CC(C)C[C@@H](N)[C@H](O)C(=O)N[C@H](C(=O)N[C@H](C(=O)N[C@@H](CC(=O)O)C(=O)O)C(C)C)C(C)C`: the Potency entry in test [3] was “inactive”. In the case of `Cc1cc(C(C)Nc2ccccc2)c2nc(N3CCOCC3)cc(=O)n2c1` (stereo not drawn), the Potency result in test [3] is “inactive”. The same measure, in the same setting: the entry for `CCC(=O)NCC[C@@H]1CCc2ccc3c(c21)CCO3` is “inactive”; for `CN1C(=O)C(Cc2c[nH]c3ccccc23)NC1=S` (stereo not drawn) it is “inactive”; for `Cc1cc2nc3c(=O)[nH]c(=O)nc-3n(CC(O)C(O)C(O)CO)c2cc1C` (stereo not drawn) it is “inactive”. As for `COc1ccc2nc3cc(Cl)ccc3c(Nc3cc(CN4CCCC4)c(O)c(CN4CCCC4)c3)c2n1`, the Potency in test [3] is 18.6 µM (active). With `CC(=O)NCCC(=O)N[C@@H](CCC(N)=O)C(=O)N[C@@H](CO)C(=O)N[C@@H](CCC(N)=O)C(=O)N[C@@H](CCC(N)=O)C(=O)N[C@H](C(=O)N[C@@H](Cc1ccccc1)C(=O)N[C@]1(C)CCCCCCC=CCCC[C@@](C)(C(=O)N[C@@H](CCC(N)=O)C(=O)N[C@@H](CC(N)=O)C(N)=O)NC(=O)[C@H](CC(C)C)NC(=O)[C@H](CC(C)C)NC(=O)[C@@H](CCCNC(=N)N)NC(=O)[C@H](Cc2c[nH]c3ccccc23)NC(=O)[C@H](CC(C)C)NC(=O)[C@H](CC(N)=O)NC1=O)[C@H](C)O`, the Potency result in test [3] was “inactive”.
